Laboratory results reported in PubChem BioAssay (Tox21).
“And” between values parts separate entries of the source, which are not always exact repeats. Equal values may be shown once. Results filed as inconclusive are left out. The source made the active and inactive calls. Calls come from the whole dose curve; as a rule, active = well fitted inhibition curve with a large enough effect in the signal ratio in the repeat runs; inconclusive = weak or mixed curves, or effect the other way; inactive = flat fitted curve, though single readings scatter; the % refers to the signal ratio.

assay: qHTS assay for small molecule disruptors of the mitochondrial membrane potential (AID 720635); details: HepG2 mitochondrial membrane potential, Mito-MPS dye ratio; series mostly up to 83.2 µM; ratio activity, negative = MMP loss: at the top concentration
Outline: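 HepG2 cells (2,000/well) attached overnight at 37C, then took compound for 1 hr at 37C, 5% CO2. Mito-MPS dye was added for 30 min; fluorescence was read at 490/535 nm (monomers) and 540/590 nm (aggregates).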
% is set by controls: 0 for no effect and ±100 for the full control effect; potency is the fitted concentration of half-maximal effect.

SMILES | Potency | ratio activity, negative = MMP loss
Cc1cc(O)c(C(C)(C)C)cc1C(C)(C)C | 0.969 µM (active) | –
CCCCCCCCCCn1cc[n+](CCCCCCCCCC)c1C | 2.17 µM (active) | –
O=C(Nc1ccc(Oc2ccc(Cl)cc2)c(Cl)c1)c1cc(I)cc(I)c1O | 2.37 µM (active) | –
Oc1ccc(Cl)cc1Sc1cc(Cl)ccc1O | 2.11 µM (active) and 1.53 µM (active) | –
O=C(OCC(COC(=O)c1ccccc1)(COC(=O)c1ccccc1)COC(=O)c1ccccc1)c1ccccc1 | 3.06 µM (active) | –
O=S1(=O)CC(Cl)(Cl)C(Cl)(Cl)C1 | 12.2 µM (active) | –
N#CSc1ccc(N)c([N+](=O)[O-])c1 | 61.5 µM (active) | –
CC1=NC(C)OC1C (stereo unspecified) | – | 13.7% (inactive)
Cc1ccc(-n2nc(C(C)(C)C)cc2NC(=O)Nc2ccc(OCCN3CCOCC3)c3ccccc23)cc1 | 18.8 µM (active) | –
CCCCCCCC[N+](CCCCCCCC)(CCCCCCCC)CCCCCCCC | 0.0768 µM (active) | –
CCCCCCOC(=O)c1ccc(O)cc1 | 6.12 µM (active) and 8.63 µM (active) | –
[O-][n+]1ccccc1SSc1cccc[n+]1[O-] | 0.668 µM (active) | –
CCCCCCCCCCCCCCCCCC[N+](C)(C)Cc1ccccc1 | 15.5 µM (active) | –
CCCC(C)c1ccccc1O (stereo unspecified) | 30.6 µM (active) | –
CCCCCCCCCCCCCC[P+](CCCC)(CCCC)CCCC (tested in a mixture with another compound) | 0.69 µM (active) | –
Oc1cccc(-c2c3nc(c(-c4cccc(O)c4)c4ccc([nH]4)c(-c4cccc(O)c4)c4nc(c(-c5cccc(O)c5)c5ccc2[nH]5)CC4)C=C3)c1 | 26.6 µM (active) | –
